Where a name gives a salt, the structure may show the parent alone. ± gives the standard deviation of the averaged measurements. Over roughly 2,600 compounds, “total cell number (DAPI+ nuclei) relative to DMSO vehicle control” has its median near -1.4; the lowest 2% begin near -23. The sample holds the lowest values, similar compounds and a random draw of the others, so the mix is not that of the screen.
Each compound was assayed on jimpy (Plp1 jimpy) mouse iPSC-derived oligodendrocyte progenitor cells (assay: total cell number (DAPI+ nuclei) relative to DMSO vehicle control (SDs above negative control mean); higher = more surviving cells). Conditions: 10 µM; 3 days.
Method: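 Primary phenotypic screen of >3,000 bioactive compounds (Selleck L1700 and Sigma LO1280 libraries) at a single dose of 10 µM. Compounds were added to jimpy (Plp1 mutant) mouse iPSC-derived OPCs at the start of thyroid hormone-induced oligodendrocyte differentiation, one well per compound in 384-well plates. After 3 days cells were stained for MBP, Sox10 and DAPI and imaged with an Operetta system. MBP+ oligodendrocyte number and total cell number were expressed as the number of SDs above the mean of the DMSO negative control on the same plate (n=16 control wells per plate). Hits were defined as >=4 SD for oligodendrocytes and >=2 SD for total cells.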

SMILES	total cell number
CCN(c1cc(-c2ccc(CN3CCOCC3)cc2)cc(C(=O)NCc2c(C)cc(C)[nH]c2=O)c1C)C1CCOCC1	2.45
CCNC(=O)c1noc(-c2cc(C(C)C)c(O)cc2O)c1-c1ccc(CN2CCOCC2)cc1	-26.3
Cc1cc(C)c(CNC(=O)c2cc(-c3ccc(CN4CCOCC4)cc3)cc3c2cnn3C2CCCC2)c(=O)[nH]1	7.3
CN[C@@H](C)C(=O)N[C@H](C(=O)N1CCC[C@H]1C(=O)Nc1snnc1-c1ccccc1)C1CCCCC1	-4.08
O=S(=O)(O)Oc1ccc(C(c2ccc(OS(=O)(=O)O)cc2)c2ccccn2)cc1 [Sodium Picosulfate]	0.486
O=C(O)C(=O)O.[NH-][C@@H]1CCCC[C@H]1[NH-].[Pt+2] [Oxaliplatin]	-23.4
COc1ccc2c(Oc3ccc(NC(=O)c4c(C)n(CC(C)(C)O)n(-c5ccccc5)c4=O)nc3)ccnc2c1	-3.37
CCOC(=O)CC(=O)N1CCSC1COc1ccccc1OC (stereo not given) [Moguisteine]	-1.39
NC1(c2ccc(-c3nc4ccn5c(=O)[nH]nc5c4cc3-c3ccccc3)cc2)CCC1	-25.6
CC1=C(C(=O)O)N2C(=O)[C@@H](NC(=O)[C@H](N)C3=CCC=CC3)[C@H]2SC1 [Cephradine]	-1.61
CN(C)CCC(c1ccc(Cl)cc1)c1ccccn1 (racemic) [(±)-Chlorpheniramine maleate]	-2.22
C=CC(=O)Nc1ccc2ncnc(Nc3ccc(OCc4cccc(F)c4)c(Cl)c3)c2c1	-12.9
CN(C)C/C=C/C(=O)Nc1cc2c(Nc3ccc(F)c(Cl)c3)ncnc2cc1O[C@H]1CCOC1 [Afatinib (BIBW2992)]	-25.6
COc1cc2ncnc(Nc3ccc(F)c(Cl)c3)c2cc1OCCCN1CCOCC1 [Gefitinib (ZD1839)]	-20.6
COc1cc2nccc(Oc3ccc(NC(=O)C4(C(=O)Nc5ccc(F)cc5)CC4)cc3)c2cc1OC	-20
C=CC(=O)Nc1cc2c(Nc3ccc(F)c(Cl)c3)ncnc2cc1OCCCN1CCOCC1 [Canertinib (CI-1033)]	-24.4
CCOc1cc2ncc(C#N)c(Nc3ccc(F)c(Cl)c3)c2cc1NC(=O)/C=C/CN(C)C [Pelitinib (EKB-569)]	-27.4
COc1cc2c(Oc3ccc(NC(=O)C4(C(=O)Nc5ccc(F)cc5)CC4)cc3F)ccnc2cc1OCCCN1CCOCC1	-27
COc1cc(C(C)=O)ccc1OCCCN1CCC(c2noc3cc(F)ccc23)CC1 [Iloperidone]	-2.6
CCOc1cc2ncc(C#N)c(Nc3ccc(OCc4ccccn4)c(Cl)c3)c2cc1NC(=O)/C=C/CN(C)C [Neratinib (HKI-272)]	-12.8
COc1cc2ncnc(Nc3ccc(F)c(Cl)c3)c2cc1NC(=O)/C=C/CN1CCCCC1	-11.6
COc1cc2ncnc(Nc3ccc(Cl)cc3F)c2cc1OC	-8.14
CCOc1cc(C(=O)Nc2ccc(Cl)c(-c3nc4ccccc4[nH]3)c2)cc(OCC)c1OCC	-2.15
Cc1c(C(=O)N2CCOc3ccc(-c4ccc(N)nc4)cc3C2)ccc(S(C)(=O)=O)c1F	-3.21
NOCC(=O)O [O-(Carboxymethyl)hydroxylamine hemihydrochloride]	1.52
N#Cc1c(O)c2c(-c3ccc(-c4ccccc4O)cc3)csc2[nH]c1=O	0.298
c1coc(CNc2ncnc3[nH]cnc23)c1 [Kinetin]	0.658

SMILES	total cell number
COc1cc(/C=C(\C#N)C(=O)Nc2nnc(C(F)(F)F)s2)ccc1OCc1ccc(C(F)(F)F)cc1C(F)(F)F	-0.657
Cc1cc(/C=C/C#N)cc(C)c1Nc1ccnc(Nc2ccc(C#N)cc2)n1 [Rilpivirine]	-9.09
Oc1ccc(/C=C/c2cc(O)cc(O)c2)cc1 [Resveratrol]	-2.54 ± 1
CCN(c1nc(N)c(C(=O)NC(=N)N)nc1Cl)C(C)C [5-(N-Ethyl-N-isopropyl)amiloride]	-4.19
O=c1cc[nH]c(=S)[nH]1 [2-Thiouracil]	-0.0444
CS(=O)(=O)c1ccc(C(=O)Nc2ccc(Cl)c(-c3ccccn3)c2)c(Cl)c1 [Vismodegib (GDC-0449)]	-1.63
CNC(=O)Nc1ccc(-c2nc(N3CC4CCC(C3)O4)c3cnn(C4CCC5(CC4)OCCO5)c3n2)cc1	-8.93
COc1ccccc1N1CCN(CCCNc2c(C)c(=O)n(C)c(=O)n2C)CC1 [Urapidil, 5-Methyl-]	-1.49
CCCCCCCCCCCCCCCCCCOP(=O)([O-])OC1CC[N+](C)(C)CC1 [Perifosine]	-0.796
CN(C)CC(c1ccc(O)cc1)C1(O)CCCCC1 (stereo not given) [Desvenlafaxine Succinate]	-3.69
CN(C)CC(c1ccc(O)cc1)C1(O)CCCCC1 (stereo not given) [Desvenlafaxine]	-0.735
Oc1ccccc1O [Pyrocatechol]	-10.2
Nc1cc(=O)[nH]c(N)n1 [2,4-Diamino-6-pyrimidinone]	-1.65
CC(C)(O)CC[C@@H](O)[C@](C)(O)[C@H]1CC[C@@]2(O)C3=CC(=O)[C@@H]4C[C@@H](O)[C@@H](O)C[C@]4(C)[C@H]3CC[C@]12C [20-Hydroxyecdysone]	-0.544
CC(S)C(=O)NCC(=O)O (stereo not given) [Tiopronin]	-2.65
C=C(C)[C@@H]1CC=C(C(=O)O)CC1 [(-)-Perillic acid]	-1.68
CN(C)c1ccc(-c2nc3ncc(Cl)c(N4CCN(CC(=O)Nc5nccs5)CC4)c3[nH]2)cc1	1.85
O=C1CCC(N2C(=O)c3ccccc3C2=O)C(=O)N1 (racemic) [(±)-Thalidomide]	-2.18
O=C1CCC[C@@H]2[C@H]3CCC[N+]4([O-])CCC[C@@H](CN12)[C@@H]34 (stereo not given in full) [Oxymatrine]	-0.222
COc1cc2c(N3CCN(C(=O)Nc4ccc(OC(C)C)cc4)CC3)ncnc2cc1OCCCN1CCCCC1 [Tandutinib (MLN518)]	-10.3
C#Cc1cccc(Nc2ncnc3cc(OC)c(OCCCCCCC(=O)NO)cc23)c1	-18.7
COc1cc2c(Nc3ccc(NC(=O)c4ccccc4)cc3)ncnc2cc1OCCCN1CCOCC1	-26.6
CCOC(=O)[C@@H](N)Cc1ccc(O)c(O)c1 [L-Dopa ethyl ester]	-2.07
CO[C@H]1/C=C\C=C(/C)C(=O)NC2=CC(=O)C(NCCN(C)C)=C(C[C@@H](C)C[C@H](OC)[C@H](O)[C@@H](C)/C=C(\C)[C@@H]1OC(N)=O)C2=O [17-DMAG (Alvespimycin) HCl]	-26.5
C=CCNC1=C2C[C@@H](C)C[C@H](OC)[C@H](O)[C@@H](C)/C=C(\C)[C@H](OC(N)=O)[C@@H](OC)/C=C\C=C(/C)C(=O)NC(=CC1=O)C2=O [17-AAG (Tanespimycin)]	-25
COC1=C2C[C@@H](C)C[C@H](OC)[C@H](O)[C@@H](C)/C=C(\C)[C@H](OC(N)=O)[C@@H](OC)/C=C\C=C(/C)C(=O)NC(=CC1=O)C2=O [Geldanamycin]	-12.3
CN(NC(=O)CC(=O)NN(C)C(=S)c1ccccc1)C(=S)c1ccccc1 [Elesclomol (STA-4783)]	-1.04

SMILES	total cell number
CCC(C)(Oc1ccc(C2(c3ccc(OC(C)(CC)C(=O)O)cc3)CCCCC2)cc1)C(=O)O (stereo not given) [Clinofibrate]	1.25
N[C@H]1C[C@@H]1c1ccc(-c2cccc(O)c2)cc1	-3.31
Cc1ccc(C(=O)Cn2c3c(sc2=N)CCCC3)cc1 [Pifithrin-? (PFT?)]	1.69
OC[C@H]1O[C@@H](n2cnc3c(N[C@H]4CCC[C@@H]4O)ncnc32)[C@H](O)[C@@H]1O	0.458
CC(Cc1ccc(O)c(O)c1)(NN)C(=O)O (stereo not drawn) [S-(-)-Carbidopa]	-1.61
Cc1cc(Cn2cnc3c2C[C@@H](C(=O)O)N(C(=O)C(c2ccccc2)c2ccccc2)C3)ccc1N	-6.04
O=C(Nc1ccccc1-c1cn2c(CN3CCNCC3)csc2n1)c1cnc2ccccc2n1	-27.8
C=C1C[C@@]23CC[C@H]4[C@@](C)(CCC[C@@]4(C)C(=O)O)[C@@H]2CC[C@]1(O)C3 [Steviol]	-0.619
Cc1cc(NC(=O)Nc2ccc3c(ccn3C)c2)sn1	-1.4
CC(C)c1cc(-c2n[nH]c(=O)n2-c2ccc3c(ccn3C)c2)c(O)cc1O [Ganetespib (STA-9090)]	-25.4
CN(C[C@@H]1COCCO1)S(=O)(=O)Nc1ccc2ccc3ncc(-c4cnn(C)c4)cc3c(=O)c2c1	-9.05
Cc1ccc(C(=O)N(CCCN)[C@@H](c2nc3cc(Cl)ccc3c(=O)n2Cc2ccccc2)C(C)C)cc1	-27.5
Cc1ccc(C(=O)N(CCCN)[C@@H](c2oc3cc(Cl)ccc3c(=O)c2Cc2ccccc2)C(C)C)cc1	-15.1
CNC(=O)CN(CCN(CCN(CC(=O)[O-])CC(=O)NC)CC(=O)[O-])CC(=O)[O-].[Gd+3] [Gadodiamide]	-14.9
C=CCNC(N)=S [Allylthiourea]	6.27
CCc1ccc(OCc2ccccc2C(=O)Nc2ccc3nc(C)cc(N)c3c2)cc1	-12.5
COc1cc2nccc(Oc3ccc(NC(=O)Nc4cc(C)on4)c(Cl)c3)c2cc1OC [Tivozanib (AV-951)]	-23.5
COc1cc(OC)c(NC(=O)Nc2cc(C)on2)cc1Cl	-0.876
COc1cc2nccc(Oc3ccc(NC(=O)NC4CC4)c(Cl)c3)c2cc1C(N)=O [Lenvatinib (E7080)]	-9.34
Nc1nccc2c1ncn2C1C=C(CO)C(O)C1O (stereo not given) [3-Deazaneplanocin A (DZNeP)]	-9.16
CN(C)C[C@H](O)Cn1c2ccc(Br)cc2c2cc(Br)ccc21 (racemic) [Wiskostatin]	-4.17
Nc1n[n+]([O-])c2ccccc2[n+]1[O-] [Tirapazamine]	-6.5
COc1ccc2[nH]c([S+]([O-])Cc3ncc(C)c(OC)c3C)nc2c1 (stereo not given) [Omeprazole]	5.38
COc1c(C)cnc(Cn2cnc3c(Cl)nc(N)nc32)c1C	-26.3
COc1ccc2[nH]c([S@@+]([O-])Cc3ncc(C)c(OC)c3C)nc2c1 [Esomeprazole magnesium dihydrate]	-0.604
COc1ccc2[nH]c([S@@+]([O-])Cc3ncc(C)c(OC)c3C)nc2c1 [Esomeprazole Sodium]	1.8
